Experimental data published in PubChem BioAssay (NCATS).
Records with an inconclusive call do not appear. The source made the active and inactive calls. Calls come from the whole dose curve; as a rule, active = well fitted inhibition curve with a large enough effect; inconclusive = small, poorly fitted or top-dose-only effect; inactive = flat fitted curve, though single readings scatter.

Assays:
CRL-7250 = normal cell line; assay: Cytotoxic Profiling of Annotated Libraries Using Quantitative High-Throughput Screening (AID 1296008); conditions: Five cell lines viability, CellTiter-Glo ATP luminescence, 48-72 h; max response: hits give low values
Method in brief: (§1)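 Cytotoxicity was measured as CellTiter-Glo ATP luminescence, read after 10 min at room temperature. Compound treatment of the cells lasted 48 or 72 hr at 37 degrees Celsius in a qHTS format.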

HaCat [1] = assay: as above; conditions: Five cell lines viability, CellTiter-Glo ATP luminescence, 48-72 h; max response: hits give low values
Method in brief: as §1

KB-3-1 = assay: as above; conditions: Five cell lines viability, CellTiter-Glo ATP luminescence, 48-72 h; max response: hits give low values
Method in brief: as §1

NIH3T3 [2] = assay: as above; conditions: Five cell lines viability, CellTiter-Glo ATP luminescence, 48-72 h; max response: hits give low values
Method in brief: as §1

HACAT [3] = assay: qHTS assay to identify novel small-molecules to repurpose for Merkel cell carcinoma treatment (AID 1296009); conditions: MCC and control cell lines, CellTiter-Glo viability, 72 h; at 44.8 µM (top of the series) unless noted
Method in brief: (§2)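 Cell viability measured by CellTiter-Glo following 72 hr compound treatment at 37 degree celsius, with NPC and MIPE libraries tested in 8- and 11-point concentration series.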

MCC-13 = assay: as above; conditions: MCC and control cell lines, CellTiter-Glo viability, 72 h; series mostly up to 46 µM
Method in brief: as §2

MCC-26 = assay: as above; conditions: MCC and control cell lines, CellTiter-Glo viability, 72 h; series mostly up to 46 µM
Method in brief: as §2

MKL-2 = assay: as above; conditions: MCC and control cell lines, CellTiter-Glo viability, 72 h; series mostly up to 46 µM
Method in brief: as §2

UISO = assay: as above; conditions: MCC and control cell lines, CellTiter-Glo viability, 72 h; series mostly up to 46 µM
Method in brief: as §2

MKL-1 = assay: as above; conditions: MCC and control cell lines, CellTiter-Glo viability, 72 h; series mostly up to 46 µM
Method in brief: as §2

WaGa = assay: as above; conditions: MCC and control cell lines, CellTiter-Glo viability, 72 h; series mostly up to 46 µM
Method in brief: as §2

HEK293T = assay: as above; conditions: MCC and control cell lines, CellTiter-Glo viability, 72 h; at 44.8 µM (top of the series) unless noted
Method in brief: as §2

NIH3T3 [4] = assay: as above; conditions: MCC and control cell lines, CellTiter-Glo viability, 72 h; series mostly up to 44.8 µM
Method in brief: as §2
% is set by controls: 0 for no effect and ±100 for the full control effect; potency is the fitted concentration of half-maximal effect.
Note: nearly all actives have a fitted effect of over 60% in size.

CN(C)CCOc1ccc(-c2nc(-c3ccc4c(c3)CCC4=NO)c(-c3ccncc3)[nH]2)cc1
active: Potency (MKL-2) 14.8 µM
inactive: outcome (CRL-7250) | outcome (HaCat [1]) | max response (KB-3-1) 2.27% | max response (NIH3T3 [2]) 1.65% | outcome (HACAT [3]) | Potency (MCC-13) | Potency (MCC-26) | Potency (UISO)

CC(C)[C@H](O)C(=O)N[C@@H](C)C(=O)N[C@@H]1C(=O)N(C)CCc2ccccc21
inactive: max response (CRL-7250) -12.5% | max response (HaCat [1]) 1.12% | max response (KB-3-1) -11.2% | max response (NIH3T3 [2]) -3.15% | Potency (MCC-13) | Potency (MCC-26) | Potency (MKL-1) | Potency (MKL-2) | Potency (UISO) | Potency (WaGa)

COC(=O)[C@H](c1ccccc1Cl)N1CCc2sccc2C1
inactive: max response (CRL-7250) -2.92% | max response (HaCat [1]) -12% | outcome (KB-3-1) | max response (NIH3T3 [2]) -0.568% | Potency (MCC-13) | Potency (MCC-26) | Potency (MKL-1) | Potency (MKL-2) | Potency (UISO) | Potency (WaGa)

N#CC(c1ccnc(NCCc2cccnc2)n1)c1nc2ccccc2s1 (stereo unspecified)
inactive: max response (CRL-7250) -3.29% | outcome (HaCat [1]) | max response (KB-3-1) 8.21% | max response (NIH3T3 [2]) -3.33% | outcome (HACAT [3]) | Potency (MCC-13) | Potency (MCC-26) | Potency (MKL-1) | Potency (MKL-2) | Potency (UISO)

CC1CNc2c(cccc2S(=O)(=O)N[C@@H](CCCN=C(N)N)C(=O)N2CC[C@@H](C)C[C@@H]2C(=O)O)C1 (stereo partly specified)
active: Potency (MKL-1) 16.6 µM | Potency (MKL-2) 3.72 µM | Potency (WaGa) 4.69 µM
inactive: outcome (CRL-7250) | outcome (HaCat [1]) | max response (KB-3-1) 9.69% | max response (NIH3T3 [2]) -2.95% | outcome (HACAT [3]) | outcome (HEK293T) | Potency (MCC-13) | Potency (MCC-26) | Potency (UISO)

CCOC(=O)c1c(CSc2ccccc2)n(C)c2cc(Br)c(O)c(CN(C)C)c12
inactive: outcome (CRL-7250) | outcome (HaCat [1]) | max response (KB-3-1) -17.1% | max response (NIH3T3 [2]) -4.48% | outcome (HACAT [3]) | Potency (MCC-13) | Potency (MCC-26) | Potency (MKL-1) | Potency (MKL-2) | Potency (UISO) | Potency (WaGa)

CC(=O)N1CCN(c2ccc(OCc3nn(C)c(C)c3-c3cccc4c(CCCOc5cc(C)c(Cl)c(C)c5)c(C(=O)O)n(Cc5cccnc5)c34)cc2)CC1
inactive: max response (CRL-7250) 4.49% | outcome (HaCat [1]) | max response (KB-3-1) 1.85% | outcome (NIH3T3 [2]) | outcome (HACAT [3]) | outcome (HEK293T) inactive; activator | Potency (MCC-13) | Potency (MCC-26) | Potency (MKL-1) | Potency (NIH3T3 [4]) | Potency (UISO)
active: Potency (MKL-2) 14.8 µM | Potency (WaGa) 11.8 µM

COc1cc2c(cc1OC)[C@@H]1Cc3ccc(OC)c(OC)c3CN1CC2
inactive: max response (CRL-7250) -7.12% | max response (HaCat [1]) -3.71% | max response (KB-3-1) -25.3% | max response (NIH3T3 [2]) -3.25% | Potency (MCC-13) | Potency (MCC-26) | Potency (MKL-1) | Potency (UISO)
active: Potency (MKL-2) 18.7 µM

CCC[C@H](N[C@@H](C)C(=O)N1[C@@H]2CCCC[C@H]2C[C@H]1C(=O)O)C(=O)OCC
inactive: max response (CRL-7250) 2.7% | outcome (HaCat [1]) | max response (KB-3-1) -1.21% | max response (NIH3T3 [2]) -10.8% | outcome (HACAT [3]) | Potency (MCC-13) | Potency (MCC-26) | Potency (MKL-1) | Potency (MKL-2) | Potency (UISO) | Potency (WaGa)

O=[N+]([O-])c1ccc(Nc2ccccc2-c2ccccc2)c2nonc12
inactive: max response (CRL-7250) -7.85% | outcome (HaCat [1]) | max response (KB-3-1) -18.3% | max response (NIH3T3 [2]) -25.2% | outcome (HACAT [3]) | Potency (MCC-13) | Potency (MCC-26) | Potency (MKL-1) | Potency (MKL-2) | Potency (UISO) | Potency (WaGa)

CCCCCCOC(=O)N=C(N)c1ccc(NCc2nc3cc(C(=O)N(CCC(=O)OCC)c4ccccn4)ccc3n2C)cc1
inactive: max response (CRL-7250) -14.3% | outcome (HaCat [1]) | max response (KB-3-1) 5.67% | max response (NIH3T3 [2]) 3.96% | outcome (HACAT [3]) | Potency (MCC-13) | Potency (MCC-26) | Potency (MKL-2) | Potency (UISO) | Potency (WaGa)

COc1ccc2c(c1)CC[C@H]1[C@@H]2CC[C@]2(C)[C@@H](NCCCCCCN3C(=O)C=CC3=O)CC[C@H]12
inactive: max response (CRL-7250) -3.42% | max response (HaCat [1]) 1.55% | max response (KB-3-1) -4.66% | max response (NIH3T3 [2]) -1.24% | Potency (MCC-13) | Potency (MCC-26) | Potency (MKL-1) | Potency (MKL-2) | Potency (UISO) | Potency (WaGa)

O=C(O)CCC=CCC[C@@H]1[C@H](N2CCCCC2)[C@@H](O)C[C@@H]1OCc1ccc(-c2ccccc2)cc1
inactive: outcome (CRL-7250) | outcome (HaCat [1]) | outcome (KB-3-1) | max response (NIH3T3 [2]) 3.59% | outcome (HACAT [3]) | Potency (MCC-13) | Potency (MCC-26) | Potency (MKL-1) | Potency (MKL-2) | Potency (UISO) | Potency (WaGa)

Cc1ccc(S(=O)(=O)Nc2nc3ccccc3nc2Nc2ccc3nsnc3c2)cc1
inactive: max response (CRL-7250) -6.76% | outcome (KB-3-1) | max response (NIH3T3 [2]) -28.1% | Potency (MCC-13) | Potency (MCC-26) | Potency (MKL-2)
active: Potency (HaCat [1]) 14.4 µM | Potency (MKL-1) 1.82 µM | Potency (UISO) 5.12 µM
